In the supplement of paper PMC6555819:

Key:
Test in all cases: PBM binding z-score (relative to random genomic background probes); higher = stronger binding; sequences stand for … in GC…GCGATTGACAGCGTAGAATGAAGG
[1] = tested on: FXR:RXRa (NR concentration 270 nM, RXRa partner concentration 90 nM)
Summary of the method: (§1)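 The probes on custom Agilent 4×180K protein-binding microarrays were double-stranded, with 34-nt variable regions bearing direct-repeat seeds, single-nucleotide variants, half-site ablations and random human genomic background sequences. Incubation lasted 1 h with ligand-free nuclear receptor dimers in PBS pH 7.4, 2% milk, 0.02% Triton X-100, 1 mM DTT, 0.2 mg/mL BSA and 0.4 mg/ml salmon testes DNA. Antibodies against each partner (one per run) detected bound dimers, and fluorescence scans were regression-normalized. Binding z-scores take the random background probes as reference.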

[2] = tested on: LXRa:RXRa (NR concentration 270 nM, RXRa partner concentration 90 nM)
Summary of the method: as §1

[3] = tested on: LXRa homodimer (NR concentration 270 nM)
Summary of the method: as §1

[4] = tested on: LXRb:RXRa (NR concentration 270 nM, RXRa partner concentration 90 nM)
Summary of the method: as §1

[5] = tested on: LXRb homodimer (NR concentration 270 nM)
Summary of the method: as §1

[6] = tested on: PPARa:RXRa (NR concentration 270 nM, RXRa partner concentration 90 nM)
Summary of the method: as §1

[7] = tested on: PPARg:RXRa (NR concentration 180 nM, RXRa partner concentration 90 nM)
Summary of the method: as §1

[8] = tested on: PPARg:RXRa 270nM:90nM, anti-RXR (NR concentration 270 nM, RXRa partner concentration 90 nM)
Summary of the method: as §1

[9] = tested on: PPARg:RXRa 30nM:10nM, anti-RXR (NR concentration 30 nM, RXRa partner concentration 10 nM)
Summary of the method: as §1

[10] = tested on: PPARg:RXRa 90nM:30nM, anti-RXR (NR concentration 90 nM, RXRa partner concentration 30 nM)
Summary of the method: as §1

[11] = tested on: PPARg:RXRa DBDmut IVT, anti-RXR (DBD mutation: RXRa K156A/R161A, NR concentration 270 nM, RXRa partner concentration 90 nM)
Summary of the method: as §1

[12] = tested on: PPARg:RXRa IVT, anti-PPARg (NR concentration 270 nM, RXRa partner concentration 90 nM)
Summary of the method: as §1

[13] = tested on: PPARg DBDmut:RXRa IVT, anti-PPARg (DBD mutation: PPARg1 K132A/R137A, NR concentration 270 nM, RXRa partner concentration 90 nM)
Summary of the method: as §1

[14] = tested on: PPARg DBDmut IVT, anti-PPARg (DBD mutation: PPARg1 K132A/R137A, NR concentration 270 nM)
Summary of the method: as §1

[15] = tested on: PPARg homodimer (NR concentration 180 nM)
Summary of the method: as §1

[16] = tested on: PXR:RXRa (NR concentration 270 nM, RXRa partner concentration 90 nM)
Summary of the method: as §1

[17] = tested on: PXR homodimer (NR concentration 270 nM)
Summary of the method: as §1

[18] = tested on: RARa:RXR (NR concentration 270 nM, RXRa partner concentration 90 nM)
Summary of the method: as §1

[19] = tested on: RARa homodimer (NR concentration 270 nM)
Summary of the method: as §1

[20] = tested on: RARb:RXRa (NR concentration 270 nM, RXRa partner concentration 90 nM)
Summary of the method: as §1

Row | Sequence | PBM binding z-score [1] | PBM binding z-score [2] | PBM binding z-score [3] | PBM binding z-score [4] | PBM binding z-score [5] | PBM binding z-score [6] | PBM binding z-score [7] | PBM binding z-score [8] | PBM binding z-score [9] | PBM binding z-score [10] | PBM binding z-score [11] | PBM binding z-score [12] | PBM binding z-score [13] | PBM binding z-score [14] | PBM binding z-score [15] | PBM binding z-score [16] | PBM binding z-score [17] | PBM binding z-score [18] | PBM binding z-score [19] | PBM binding z-score [20]
1 | ACTAGCAGGCCAAGTGTGGGTCACTCAAACAAAG | -0.167 | 0.206 | -0.486 | 0.691 | -0.959 | 2.19 | 0.66 | 1.38 | -0.102 | 0.685 | 2.05 | 2.79 | -0.334 | -0.527 | 0.309 | 0.546 | -0.107 | 1.35 | -1.55 | 1.79
2 | TCGAGTAGTTTAGGGGCATTCAGAATGGCGTCGA | -0.0607 | 0.048 | -0.581 | 0.829 | -0.452 | 0.549 | -0.393 | 0.237 | 0.631 | 0.559 | 0.75 | -0.281 | -0.799 | -1.01 | -0.288 | 0.444 | -0.187 | 0.532 | -0.906 | 0.653
3 | TAGCCTAGGTCATTGGGCCAGTCTAGTACGCATC | 3.99 | 3.21 | 0.181 | 1.78 | 0.0728 | 3.41 | 3.3 | 3.25 | 0.536 | 2.3 | 2.31 | 3.52 | -0.286 | -0.617 | 1.58 | 1.19 | -0.0454 | 1.82 | -0.767 | 3.53
4 | TCTCGGAGGACACGACAGGTCAGAGCTCGACATC | 1.13 | 1.51 | 0.823 | 0.827 | -0.505 | 1.4 | 0.559 | 1.1 | 2.11 | 1.5 | 0.919 | 0.745 | 0.0844 | -0.496 | 0.53 | 1.27 | -0.142 | 1.6 | 0.0819 | 2.62
5 | GTACCGAGGTGAATAGGTCGTTGATGAGTAGGCG | 1.03 | 0.978 | -0.306 | 0.874 | -0.778 | 2.68 | 1.86 | 2.13 | 0.147 | 0.886 | 1.68 | 2.73 | -0.652 | -0.0941 | 1.09 | 0.905 | -0.18 | 2.02 | -0.153 | 2.03
6 | CCTAATGGGCCAAAGGTCATTGATTCCAATGCTC | 5.18 | 5.16 | 3.94 | 4.84 | 1.08 | 6.03 | 11.8 | 9.96 | 11.9 | 12.1 | 3.94 | 6.02 | 0.0676 | -0.678 | 4.32 | 5.26 | 1.81 | 6.51 | 1.99 | 4.57
7 | TAACCAAGGTGAGCTGAGGTCGTTGATCCAACTC | 2.66 | 1.63 | -0.195 | 0.348 | -0.934 | 1.81 | 0.206 | 0.531 | -0.0525 | 0.137 | 0.67 | 1.99 | -0.13 | 0.366 | -0.0916 | 4.88 | 0.136 | 1.74 | -0.541 | 1.81
